We go through twelve compounds from PubChem BioAssay (NCATS).

Inconclusive results are not listed. Values without a mark were called inactive. Calls of active or inactive are those of the source. Calls follow the shape of the dose curve; as a rule, active = well fitted inhibition curve with a large enough effect; inconclusive = small, poorly fitted or top-dose-only effect; inactive = flat fitted curve, though single readings scatter.

Assay in all cases: qHTS profiling for inhibitors of Plasmodium falciparum proliferation (AID 504749); also: nearly all actives have a fitted effect of over 60% in size
Conditions in all cases: P. falciparum in erythrocytes, SYBR Green DNA, 72 h; series mostly up to 28.7 µM

One assay deals with DIV17. In a few lines: (§1)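 Infected RBCs, 0.3% parasitemia/2.5% Hct final; cpd 72 h, 37 C, 5% CO2; lysis buffer with saponin/triton/SYBR Green I, o/n RT dark; FI 485/535; norm. to artemisinin (0.29 uM) and DMSO.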
A further assay relates to DIV30. An outline of the steps: as §1
The test system of a further assay is Dd2. In a few lines:
as §1

In a further assay the test system is ECU. An outline of the steps: as §1
The test system of the next assay is FAB9. In a few lines:
as §1

Another assay relates to GB4. An outline of the steps:
as §1

For the next assay, the system named is HB3. An outline of the steps:
as §1

A further assay concerns ICS. An outline of the steps: as §1
The subject of the next assay is JCK. An outline of the steps:
as §1

The next assay relates to N140. In a few lines:
as §1

The subject of another assay is P93_24. In a few lines:
as §1

The subject of another assay is P94_40. In a few lines:
as §1

The next assay has as its system PAD. In a few lines:
as §1

A further assay has as its system PC15. An outline of the steps:
as §1

For the next assay, the system named is PC26. An outline of the steps: as §1
Another assay relates to PC49. In a few lines: as §1
In the next assay the test system is SC27B. An outline of the steps: as §1
A further assay relates to TAB109. In a few lines: as §1
The test system of the next assay is TAB113. An outline of the steps: as §1
The test system of a further assay is TAB165. In a few lines:
as §1
Potency is read from the fitted curve at half-maximal effect.

Turning to `O=C1CN=C(c2ccccc2)c2cc([N+](=O)[O-])ccc2N1`, the Potency result with DIV17, with DIV30, with Dd2, in the assay on ECU, with FAB9 and in the assay on GB4 was “inactive” throughout. The Potency entry in the assay with HB3, in the assay with ICS, in the assay on JCK, in the assay with N140, in the assay with P93_24 and with P94_40 was “inactive” each time. In addition, the Potency entry in the assay on PAD, in the assay on PC15, in the assay on PC26, in the assay with PC49, with SC27B and in the assay on TAB109 was “inactive” each time. In addition, the Potency entry in the assay on TAB113 and in the assay with TAB165 was “inactive” throughout.

For `Oc1ccc(Cl)cc1`, the Potency entry with DIV17, in the assay with DIV30, in the assay with Dd2, with ECU, with FAB9 and in the assay with GB4 was “inactive” in each case. The Potency entry in the assay with HB3, in the assay with ICS, with JCK, in the assay on N140, in the assay on P93_24 and with P94_40 was “inactive” throughout. The Potency result in the assay with PAD, with PC15, with PC26, with PC49, in the assay on SC27B and in the assay with TAB109 was “inactive” each time. Also, the Potency entry with TAB113 and with TAB165 was “inactive” each time.

As for `Clc1ccc2c(c1)C(c1ccccc1)=NCc1nncn1-2`, the Potency result in the assay on DIV17, in the assay with DIV30, in the assay on Dd2, with ECU, in the assay with FAB9 and in the assay with GB4 was “inactive” each time. Further, the Potency entry in the assay with HB3, in the assay on ICS, with JCK, in the assay on N140, in the assay with P93_24 and with P94_40 was “inactive” each time. Besides, the Potency entry in the assay with PAD, in the assay with PC15, in the assay on PC26, with PC49, in the assay with SC27B and in the assay on TAB109 was “inactive” throughout. For the same compound, the Potency entry in the assay with TAB113 and with TAB165 was “inactive” throughout.

On to `CN1C[C@H](C(=O)N[C@]2(C)O[C@@]3(O)[C@@H]4CCCN4C(=O)[C@H](Cc4ccccc4)N3C2=O)C=C2c3cccc4[nH]cc(c34)C[C@H]21`, for which the Potency with DIV17 was 338 nM (active); with DIV30 it was 1.69 µM (active); with Dd2 it was 141 nM (active); in the assay on ECU it was 316 nM (active); in the assay with FAB9 it was 6.31 µM (active); in the assay with GB4, 1.69 µM (active). The Potency in the assay with HB3 is 447 nM (active); in the assay on ICS, 39.8 nM (active); in the assay with JCK it was 7.08 µM (active); in the assay with N140, 282 nM (active); in the assay on P93_24, 398 nM (active); in the assay with P94_40 it was 251 nM (active). Also, the Potency in the assay with PAD was 199 nM (active); with PC15, 794 nM (active); in the assay with PC26 it was 1.69 µM (active); in the assay on PC49, 1.58 µM (active); with SC27B, 708 nM (active); with TAB109, 1.12 µM (active). In addition, the Potency is 794 nM (active) in the assay with TAB113 and 447 nM (active) with TAB165.

As for `c1ccc2c(c1)sc1ccccc12`, the Potency entry in the assay with DIV17, with DIV30, in the assay with Dd2, in the assay with ECU, with FAB9 and in the assay with GB4 was “inactive” in each case. Also, the Potency result with HB3, with ICS, with JCK, with N140, with P93_24 and in the assay on P94_40 was “inactive” in each case. Besides, the Potency entry in the assay on PAD, in the assay with PC15, with PC26, in the assay with PC49, in the assay on SC27B and with TAB109 was “inactive” in each case. In addition, the Potency entry in the assay on TAB113 and with TAB165 was “inactive” each time.

`O=P1(N(CCCl)CCCl)NCCCO1` (stereo not given): the Potency entry with DIV17, in the assay on DIV30, with Dd2, in the assay with ECU, with FAB9 and with GB4 was “inactive” each time. In addition, the Potency entry in the assay on HB3, with ICS, in the assay with JCK, with N140, with P93_24 and in the assay on P94_40 was “inactive” throughout. Besides, the Potency result in the assay with PAD, in the assay with PC15, in the assay on PC26, with PC49, in the assay on SC27B and in the assay with TAB109 was “inactive” each time. In addition, the Potency result with TAB113 and with TAB165 was “inactive” each time.

In the case of `CCC(C)(C)c1ccc(O)cc1`, the Potency entry with DIV17, with DIV30, in the assay on Dd2, with ECU, in the assay on FAB9 and in the assay on GB4 was “inactive” in each case. The Potency result in the assay on HB3, with ICS, with JCK, in the assay on N140, with P93_24 and with P94_40 was “inactive” throughout. Moreover, the Potency result in the assay on PAD, in the assay on PC15, in the assay with PC26, with PC49, in the assay on SC27B and with TAB109 was “inactive” in each case. For the same compound, the Potency entry in the assay with TAB113 and with TAB165 was “inactive” in each case.

Consider `CN1C(=O)C(O)N=C(c2ccccc2)c2cc(Cl)ccc21` (stereo not given), for which the Potency result in the assay with DIV17, in the assay on DIV30, in the assay with Dd2, with ECU, in the assay on FAB9 and with GB4 was “inactive” each time. The Potency result in the assay on HB3, in the assay on ICS, in the assay on JCK, with N140, with P93_24 and with P94_40 was “inactive” throughout. For the same compound, the Potency entry with PAD, with PC15, with PC26, in the assay on PC49, in the assay on SC27B and in the assay with TAB109 was “inactive” throughout. In addition, the Potency entry in the assay with TAB113 and in the assay with TAB165 was “inactive” throughout.

In the case of `O=C(Nc1ccc(Br)cc1)c1cc(Br)cc(Br)c1O`, the Potency result with DIV17, in the assay on DIV30, in the assay with Dd2, in the assay with ECU, with FAB9 and in the assay with GB4 was “inactive” in each case. Besides, the Potency entry in the assay on HB3, in the assay with ICS, in the assay with JCK, with N140, in the assay with P93_24 and in the assay on P94_40 was “inactive” throughout. Further, the Potency result in the assay on PAD, in the assay with PC15, with PC26, with PC49, with SC27B and with TAB109 was “inactive” throughout. The Potency entry in the assay on TAB113 and in the assay on TAB165 was “inactive” throughout.

With `COP(=S)(OC)Oc1ccc(S(=O)(=O)N(C)C)cc1`, the Potency entry in the assay with DIV17, in the assay with DIV30, in the assay on Dd2, in the assay with ECU, with FAB9 and in the assay on GB4 was “inactive” in each case. The Potency entry with HB3, in the assay on ICS, in the assay on JCK, with N140, in the assay on P93_24 and with P94_40 was “inactive” each time. For the same compound, the Potency entry with PAD, in the assay on PC15, in the assay with PC26, with PC49, in the assay on SC27B and in the assay with TAB109 was “inactive” in each case. Moreover, the Potency entry in the assay on TAB113 and with TAB165 was “inactive” each time.

Turning to `CCCCCCC(=O)CCCCCC/C=C/C[C@@H](O)[C@H](O)[C@@](N)(CO)C(=O)O`, the Potency result in the assay on DIV17, with DIV30, with Dd2, with ECU, in the assay on FAB9 and with GB4 was “inactive” throughout. Also, the Potency result with HB3, in the assay with ICS, with JCK, with N140, in the assay on P93_24 and in the assay with P94_40 was “inactive” throughout. The Potency entry in the assay with PAD, in the assay with PC15, with PC26, in the assay on PC49, with SC27B and with TAB109 was “inactive” in each case. Moreover, the Potency result with TAB113 and with TAB165 was “inactive” each time.

Consider `O=C1OC(c2ccc(O)c(S(=O)(=O)O)c2)(c2ccc(O)c(S(=O)(=O)O)c2)c2c(Br)c(Br)c(Br)c(Br)c21`, for which the Potency result with DIV17, with DIV30, with Dd2, in the assay on ECU, in the assay on FAB9 and in the assay on GB4 was “inactive” each time. Further, the Potency result in the assay with HB3, with ICS, with JCK, with N140, in the assay on P93_24 and with P94_40 was “inactive” each time. The Potency result in the assay with PAD, in the assay with PC15, in the assay with PC26, in the assay on PC49, in the assay on SC27B and in the assay on TAB109 was “inactive” throughout. Besides, the Potency entry in the assay on TAB113 and in the assay with TAB165 was “inactive” in each case.
